Test [1] is described as follows: qHTS assay for small molecule agonists of the p53 signaling pathway (AID 651631; calls by dose curve; further: nearly all actives have a fitted effect of over 15% in size; further: potency means the concentration at half of the fitted maximal effect). Put shortly: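 We treat p53RE-bla HCT-116 cells with compounds for 16 h at 37 °C, add LiveBLAzer B/G FRET substrate for 2 h at room temperature, and measure fluorescence intensity.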
Background: In qHTS, concentration-response curves come from the screen itself.

Test [2] in a line: qHTS assay for small molecules that induce genotoxicity in human embryonic kidney cells expressing luciferase-tagged ATAD5 (AID 651632). Further: nearly all actives have a fitted effect of over 15% in size. In outline:
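Luminescent reporter readout, HEK293T ATAD5-luc line: 16 hr drug exposure (37C, 5% CO2) followed by Amplite, 30 min RT.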

The nature of test [3]: qHTS assay for small molecule agonists of the p53 signaling pathway - cell viability (AID 651633; calls by dose curve; further: nearly all actives have a fitted effect of over 30% in size; further: potency means the concentration at half of the fitted maximal effect). In outline:
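p53RE-bla cells, seeded at 4,000 per well and rested 5 h at 37 C/5% CO2, received compounds in DMSO for 16 h at 37 C. CellTiter-Glo was then added, and luminescence was read after 30 min at room temperature to gauge cytotoxicity.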

Test [4] can be described thus: qHTS assay for small molecules that induce genotoxicity in human embryonic kidney cells expressing luciferase-tagged ATAD5 - cell viability (AID 651634; calls by dose curve; further: nearly all actives have a fitted effect of over 25% in size). In outline:
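Viability read: CellTiter-Fluor fluorescence, 30 min at 37C. Cells: HEK293T, luciferase-tagged ATAD5. Exposure: 15.5 hr, 37C, 5% CO2, compound or DMSO vehicle.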

A short description of test [5]: qHTS assay for small molecule disruptors of the mitochondrial membrane potential - cell viability (AID 720634; calls by dose curve; further: nearly all actives have a fitted effect of over 20% in size; further: potency means the concentration at half of the fitted maximal effect). Put shortly: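 HepG2, 1 hr compound, 37 C. ATP luminescence via CellTiter-Glo, 30 min RT, same well as m-MPI.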
Test [6] is described as follows: qHTS assay for small molecule disruptors of the mitochondrial membrane potential (AID 720635). Further: potency means the concentration at half of the fitted maximal effect. Put shortly: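 HepG2 cells (2,000/well) attached overnight at 37C, then took compound for 1 hr at 37C, 5% CO2. Mito-MPS dye was added for 30 min; fluorescence was read at 490/535 nm (monomers) and 540/590 nm (aggregates).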
Test [7] is described as follows: qHTS assay to test for compound auto fluorescence at 590 nm (red) in HepG2 cells (AID 720674). Put shortly: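 Rose Bengal sodium served as the red fluorophore standard. HepG2 monolayers (overnight attachment, MEM with 10% FBS) were exposed to test compounds for 1 hr at 37 C and read at Ex 540/Em 590 nm.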
Test [8] in a line: qHTS assay to test for compound auto fluorescence at 535 nm (green) in HepG2 cells (AID 720675).
Test [9] is described as follows: qHTS assay to test for compound auto fluorescence at 590 nm (red) in HEK293 cells (AID 720679). Put shortly:
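Each well held 2,000 HEK293 cells in medium containing 10% dialyzed FBS. Following 4-5 hr attachment at 37C, 23 nL test compound or DMSO was added; plates sat overnight, and red fluorescence (540/590nm) was recorded.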

Test [10] can be described thus: qHTS assay to test for compound auto fluorescence at 460 nm (blue) in HEK293 cells (AID 720678). Put shortly: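 Cells were seeded and left to adhere for 4-5 hr at 37C. Compounds were then pin-transferred. After an overnight incubation at 37C under 5% CO2, intrinsic fluorescence at 405/460 nm was measured and referenced to triamterene.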

Inconclusive results are not listed. Calls of active or inactive are those of the source. Unless noted, the call rests on the fitted dose curve; in most records, active means well fitted curve in the direction sought with a large enough effect in the repeat runs; inconclusive means weak or mixed curves; inactive means no such curve, though single readings can be large; an effect the other way counts as inactive or inconclusive.

Take `CCBr`: the Potency result in test [1], in test [2], in test [3], in [4], in [5] and in [6] was “inactive” throughout. Further, the compound was called inactive in test [7], in test [8] and in test [9].
For the compound `O=NN1CCCCCC1`, the Potency entry in test [1], in test [2], in test [3], in test [4], in test [5] and in test [6] was “inactive” each time. The compound was classed as inactive in [7], in [8], in test [10] and in test [9].
Turning to `N#Cc1ccc(Cl)cc1`, the Potency result in test [1], in test [2], in test [3], in [4] and in [5] was “inactive” each time. Besides, the compound was called inactive in test [7], in [8], in [10] and in test [9].
Regarding `ClCc1ccccc1`, the Potency entry in [1], in test [2], in [3], in test [4], in [5] and in test [6] was “inactive” throughout. Also, the outcome in [7], in test [8], in test [10] and in test [9] was inactive.
Turning to `CNC(C)Cc1ccccc1OC` (stereo unspecified), the Potency result in test [1], in test [2], in test [3], in [4], in [5] and in [6] was “inactive” each time. Besides, the result in test [7], in test [8], in test [10] and in [9] was inactive.
Consider `Cc1ccc2ccccc2c1`, for which the Potency entry in test [1], in test [2], in test [3], in test [4], in test [5] and in test [6] was “inactive” each time. The compound was classed as inactive in [7], in test [8] and in test [9].
On to `COC1=CC(=O)O[C@@H](CCc2ccccc2)C1`, for which the Potency result in test [1], in test [2], in test [3], in [4], in [5] and in test [6] was “inactive” each time. Further, the call in test [7], in test [8] and in test [9] was inactive.
With `N#Cc1cc(I)c(O)c(I)c1`, the Potency in [1] was 4.33 µM (active); in test [3] it was 34.4 µM (active); in test [5], 4.33 µM (active); in [6], 3.44 µM (active). The Potency result in test [2] and in test [4] was “inactive” in each case. In addition, the compound was classed as inactive in test [7], in test [10] and in test [9].
As for `c1ccc(C2CC2)c(OCC2=NCCN2)c1`, the Potency entry in test [1], in test [2], in test [3], in test [4], in [5] and in test [6] was “inactive” throughout. The outcome in test [7], in [10] and in test [9] was inactive.
Turning to `CCCCN=C=O`, the Potency entry in [1], in test [2], in test [3], in [4] and in [5] was “inactive” throughout. Further, the compound was classed as inactive in test [7], in test [10] and in test [9].
`CCOc1ccc(C(C)(C)COCc2cccc(Oc3ccccc3)c2)cc1`: the Potency entry in test [1], in test [2], in [3], in [4] and in test [5] was “inactive” throughout. The compound was classed as inactive in [7], in test [8], in test [10] and in [9].
For the compound `COC(=O)c1cncn1C(C)c1ccccc1` (stereo unspecified), the Potency result in [1], in [2], in test [3], in [4] and in test [5] was “inactive” throughout. Moreover, the result in [7], in test [8] and in test [9] was inactive.
As to `C=CC(=O)NCNC(=O)C=C`, the Potency result in test [1], in test [2], in [3] and in test [4] was “inactive” each time. The result in [7], in test [8], in [10] and in [9] was inactive.
In the case of `CC1CC(CC2CCC(N)C(C)C2)CCC1N` (stereo unspecified), the Potency result in [1], in test [2], in test [3], in test [5] and in [6] was “inactive” each time. Besides, the outcome in [7], in [8], in test [10] and in test [9] was inactive.
Take `Clc1ccc(C2(Cn3cncn3)CC(Br)CO2)c(Cl)c1` (stereo unspecified): the Potency result in test [1], in test [2], in test [3] and in test [4] was “inactive” each time. Also, the compound was called inactive in [7], in test [8], in test [10] and in test [9].
Take `CC(Cl)C(C)Cl` (stereo unspecified): the Potency entry in test [1], in test [2], in test [3], in test [4] and in [5] was “inactive” in each case. The compound was classed as inactive in [7] and in [9].
In the case of `N#C/C(N)=C(/N)C#N`, the Potency entry in test [1], in [2], in test [3], in [4] and in test [5] was “inactive” throughout. The compound was classed as inactive in test [7] and in test [9].
For the compound `C=CCCl`, the Potency result in test [1], in test [2], in test [3], in [4] and in test [5] was “inactive” throughout. Also, the compound was classed as inactive in test [7] and in test [9].
Take `CN(C)c1ccc(N(C)C)cc1`: the Potency result in test [1], in test [2], in [3], in [4] and in [6] was “inactive” each time. The compound was classed as inactive in test [7], in test [8], in [10] and in test [9].
As for `Cc1ccccc1C(=O)Nc1cccc(OC(C)C)c1`, the Potency entry in test [1], in test [2], in [3] and in test [4] was “inactive” in each case. Further, the Potency in [6] is 30.6 µM (active). In addition, the compound was called inactive in [7], in [8], in test [10] and in [9].
Turning to `COc1cc(Cl)c(OC)cc1Cl`, the Potency entry in test [1], in test [2], in test [3], in [4] and in [5] was “inactive” throughout. The outcome in [7], in test [8] and in [9] was inactive.
As for `CO/C=C(/C(=O)OC)c1ccccc1COc1cccc(C(F)(F)F)n1`, the Potency in [1] was 8.63 µM (active); in [6] it was 6.85 µM (active). The Potency entry in test [2], in test [3] and in test [4] was “inactive” in each case. Also, the compound was classed as inactive in test [7], in test [8], in [10] and in test [9].
Take `CCCN(CC1CC1)c1c([N+](=O)[O-])cc(C(F)(F)F)cc1[N+](=O)[O-]`: the Potency result in [1], in test [2], in test [3] and in [5] was “inactive” throughout. For the same compound, the Potency in [6] was 30.6 µM (active). The compound was classed as inactive in test [7], in test [8], in [10] and in [9].
For `CC(=O)C(C)(C)C`, the Potency result in test [1], in test [2], in test [3], in test [4] and in test [5] was “inactive” throughout. Moreover, the result in [7], in [10] and in test [9] was inactive.
As to `BrCCCCBr`, the Potency entry in [1], in test [2], in test [3], in test [4] and in test [5] was “inactive” each time. The call in [7], in [8], in [10] and in test [9] was inactive.
With `CC(=O)CCC(C)=O`, the Potency entry in test [1], in test [2], in test [3], in test [4] and in test [5] was “inactive” each time. Also, the call in [7], in test [8], in test [10] and in [9] was inactive.
On to `C#CCOC(C(=O)OCCN(C)C)(c1ccccc1)c1ccccc1`, for which the Potency result in test [1], in [2], in test [3], in test [4] and in [5] was “inactive” each time. The outcome in test [7], in [10] and in test [9] was inactive.
With `ClCC(Br)CBr` (stereo unspecified), the Potency result in test [1], in test [2], in test [3], in test [4] and in test [5] was “inactive” each time. The outcome in test [7], in [8] and in test [9] was inactive.

Source of the values: PubChem BioAssay (Tox21).
